# MITF primary = human MITF inhibition, primary screen. AID 1259374. inhibition, % at 2.6 µM. 650,000 compounds, 0.91% hits. AlphaScreen MITF homodimerization, bead proximity signal. O75030; in the data active means inhibition above about 50%;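 further: 0% = vehicle wells with protein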
# Target sequence (O75030 whole entry, looked up): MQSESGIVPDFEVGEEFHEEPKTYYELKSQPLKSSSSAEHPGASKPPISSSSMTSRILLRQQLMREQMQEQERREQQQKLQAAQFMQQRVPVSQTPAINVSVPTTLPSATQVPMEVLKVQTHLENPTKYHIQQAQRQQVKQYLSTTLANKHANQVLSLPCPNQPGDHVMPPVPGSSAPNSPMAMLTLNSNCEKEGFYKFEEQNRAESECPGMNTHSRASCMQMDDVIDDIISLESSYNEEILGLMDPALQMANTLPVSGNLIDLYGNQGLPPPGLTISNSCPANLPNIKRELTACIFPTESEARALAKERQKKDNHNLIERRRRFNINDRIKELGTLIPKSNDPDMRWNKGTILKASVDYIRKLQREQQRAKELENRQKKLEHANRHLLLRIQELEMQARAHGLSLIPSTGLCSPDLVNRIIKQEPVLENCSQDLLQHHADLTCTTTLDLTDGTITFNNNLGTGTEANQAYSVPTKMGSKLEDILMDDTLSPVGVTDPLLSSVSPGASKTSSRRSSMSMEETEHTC
# FBW7 activator = activators of human E3 ligase FBW7 | AlphaScreen FBW7–phospho-cyclin E peptide binding, activator screen | normalized activity (activation), % at 26.1 µM | 650,000 compounds, 0.13% hits | AID 1259310; in the data active means normalized activity above about 1.9%;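 further: purified mutant Fbw7 with reduced substrate affinity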
# GPR151 ag = activators of human GPR151; PathHunter beta-arrestin GPR151 cells, luminescence; activation, % at 11.2 µM; 650,000 compounds, 1% hits; AID 1508602; in the data active means activation above about 4.9%;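 further: 0% = median of compound wells and 100% = cells with positive control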
# TEAD-YAP inh = TEAD-YAP interaction inhibition. HEK-TIYL cells, TEAD-Gal4/YAP UAS-luciferase luminescence. inhibition, % at 9.12 µM. 640,000 compounds, 1.4% hits; in the data active means inhibition above about 32%;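 further: 0% = median of test compound wells and 100% = reference inhibitor wells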
# MITF confirm = human MITF inhibition, confirmation | AID 1259372 | 4,700 compounds, 16% hits | inhibition, % at 2.6 µM | AlphaScreen MITF homodimerization, biotin/His-MITF beads | shares compounds with MITF primary;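 active means inhibition above a cutoff derived from the DMSO control wells, cut at about 28% in these data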;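 further: 0% = MITF dimer wells with DMSO only; inhibitors lower the bead chemiluminescence by keeping MITF from dimerizing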
# AS interf DR = optically interferes with AlphaScreen signal in dose response; shares compounds with MITF primary; AlphaScreen optical interference counterscreen, cell-free; IC50, µM; 480 compounds, 6% hits; AID 1259373; call rule not given here
# AS interf ctr = counter-screen: compounds optically interfering with AlphaScreen; shares compounds with MITF primary; LysRS AlphaScreen counterscreen, signal interference, triplicate; inhibition, % at 2.6 µM; 4,700 compounds, 7.6% hits;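 active means inhibition above a cutoff derived from the DMSO control wells, cut at about 30% in these data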
# * marks the source's active call; other numbers are inactive results; / = not tested or not shown. Hits are enriched below; roughly 3.5% of the tested compounds scored in any of these assays.
SMILES,MITF primary,FBW7 activator,GPR151 ag,TEAD-YAP inh,MITF confirm,AS interf ctr,others
COc1ccc(S(=O)(=O)N2CCN(Cc3cc(OC)c(OC)c(OC)c3)CC2)cc1,56*,0,-2,1,-1,9,
Fc1ccccc1CNC1CCN(Cc2ccccc2)CC1,51*,0,0,0,-12,0,
COc1ccc(-c2cc(=O)c3cc(O)ccc3o2)cc1OC,-1,0,-1,-13,/,/,
COc1ccc(CNC(C)c2ccc(-n3ccnc3)cc2)cc1F (stereo not given),66*,0,1,0,14,19,
CC[C@@H]1NC(=O)[C@H]2CN(C(=O)NC3CCCCC3)CCN2C1=O,83*,0,-1,4,71*,-10,AS interf DR=>6.5
O=C(c1ccccc1Cl)N1CCN(c2ccc([N+](=O)[O-])cc2)CC1,97*,0,0,25,7,11,
COc1ccc(CN2CCN(Cc3cc(OC)c(OC)cc3OC)CC2)c(OC)c1,73*,0,0,5,13,22,
Clc1cccc(Cl)c1OCCCn1ccnc1,52*,0,1,-2,1,1,
CCOC(=O)c1c(-c2ccc(F)cc2)csc1NC(=O)CN1CCN(CC)CC1,63*,0,-1,9,5,14,
Cc1ccc(CNCc2c(C(=O)O)n(Cc3ccc(F)cc3Cl)c3ccccc23)cc1,-6,0,-1,-1,/,/,
CC1CCCC(NC(=O)CN2C(=O)C(c3ccccc3)Oc3cccnc32)C1C (stereo not given),-2,0,-1,-1,/,/,
CCOC(=O)Cc1[nH]nc2c1C1(C(=O)N(CC)c3ccccc31)C(C#N)=C(N)O2 (stereo not given),60*,-1,0,-1,28*,-16,AS interf DR=>6.5
c1ccc(C2CCC(N3CCN(Cc4cccnc4)CC3)CC2)cc1 (stereo not given),65*,0,-1,2,-10,12,
CCCc1nnc(NC(=O)CN2C(=O)C3C4C=CC(C4)C3C2=O)s1 (stereo not given),58*,0,2,-8,-6,-10,
CCCOC(=O)c1ccc(NC(=O)c2ccc(Cl)c(Cl)c2)cc1,4,0,1,-4,/,/,
COc1ccc2c(c1)N(C(N)=S)C(C)(C)C=C2C,90*,-1,1,12,73*,57*,
CCOc1ccccc1OCCN1CC(C)CC(C)C1 (stereo not given),78*,0,0,-11,18,12,
COc1cc(CN2CCC(C(=O)N3CCN(Cc4ccccc4)CC3)CC2)ccc1O,60*,0,0,2,-1,0,
Cc1cnn(-c2cc(N/N=C/c3ccc(O)cc3O)ncn2)c1,36,-1,0,11,/,/,
CC(=O)c1ccc(NC(=O)CNCC(c2ccccc2)N(C)C)cc1 (stereo not given),66*,-1,1,12,-7,0,
O=C(NCc1cccc(C(F)(F)F)c1)c1ccc2nc(Nc3ccc(-n4ccnc4)cc3)sc2c1,-1,0,0,11,/,/,
CS(=O)(=O)N1CCN(Cc2cccc([N+](=O)[O-])c2)CC1,72*,0,-1,4,7,17,
O=C(OCc1ccc([N+](=O)[O-])cc1)c1cc([N+](=O)[O-])ccc1Cl,-10,0,1,11,/,/,
Cc1ccc(C)c(N2C(=O)/C(=C/c3ccc(Cl)cc3)C=C2c2ccccc2)c1,0,0,-1,4,/,/,
O=c1[nH]cnc2c1C(c1ccc(Br)cc1)c1c(nc[nH]c1=O)O2,-1,0,0,13,/,/,
SMILES,MITF primary,FBW7 activator,GPR151 ag,TEAD-YAP inh,MITF confirm,AS interf ctr,others
COC(=O)C1=C(O)/C(=C\c2ccc(OC)c([N+](=O)[O-])c2)N=C1C,-1,-1,4,-2,/,/,
c1ccc(CCNc2ccnc3c(-c4ccc5c(c4)OCO5)cnn23)nc1,25,0,1,-45,/,/,
NS(=O)(=O)c1ccc(NC(=O)NC2CC(=O)N(c3ccccc3)C2)cc1 (stereo not given),6,0,2,-5,/,/,
COc1ccc(-n2nc3c(c2NC(=O)c2ccc4c(c2)OCO4)CSC3)cc1,89*,0,-1,18,-8,-6,
CCN(CC)S(=O)(=O)c1cc(C(=O)Nc2ccc(Cl)cc2)ccc1Br,72*,0,2,-28,-6,-1,
Cc1ccc2c(c1)cc1c(=O)n(CC(=O)NCCN3CCOCC3)nc(C)n12,13,0,0,-10,/,/,
O=C(COc1ccccc1)Nc1ccc(F)cc1F,7,1,1,-18,/,/,
O=C(/C=C/c1ccco1)NCc1cccc(CNC(=O)/C=C/c2ccco2)c1,74*,0,2,4,82*,16,AS interf DR=>6.5
CCOc1cccc(/C=N/NC(=O)c2ccc(C)cc2C)c1O,-4,-1,0,0,/,/,
CN1c2ncccc2C(=O)NC12CCN(C(=O)Cc1cccc(F)c1)CC2,-2,0,1,-9,/,/,
COc1cc(Cl)c(C)cc1N1C(=O)[C@@H]2C[C@H]1CN2Cc1ccoc1,5,0,1,-4,/,/,
O=C(/C=C/c1ccco1)Nc1cccc(NC(=O)/C=C/c2ccco2)n1,82*,0,-1,-48,49*,1,AS interf DR=>6.7
Cc1ccc(Oc2ccc(NC(=O)c3ccc(Br)o3)cc2)cc1C,11,0,0,17,/,/,
N#CCSc1nc2c(sc(=S)n2CCc2ccccc2)c(=O)n1-c1ccccc1,-7,0,1,3,/,/,
CC1=NN(c2ccc(C)cc2)C(=O)/C1=C/c1ccc(C)o1,37,0,3,5,/,/,
CCOc1ccc(CN2CCN(Cc3ccc(CC)cc3)CC2)cc1,75*,0,1,12,11,6,
CCOC(=O)C1=C(C)NC2=C(C(=O)CC(c3ccccc3)C2)C1c1ccc(OC)cc1OC (stereo not given),3,0,0,-6,/,/,
COC(=O)C1CSC(C(=O)OC)N1C(=O)CC#N (stereo not given),-14,0,-2,-12,/,/,
C=CCN(CC=C)CCOc1ccc(C(=O)OC)cc1,51*,0,-3,-7,-10,-7,
CSc1nc2c(c(=O)n1-c1ccc([N+](=O)[O-])cc1)SCC2,18,0,-1,4,/,/,
COc1cc(C(=O)Nc2nnc(Cc3ccccc3)s2)cc(OC)c1OC,0,0,-1,3,/,/,
CCOc1cc(-c2ccc(I)o2)cc(=O)c2c(C)oc(C)c12,58*,0,-1,-2,37*,-2,
O=C(c1nc2sccn2c1CN1CCCCC1CCN1CCOCC1)N1CCCCC1 (stereo not given),-10,0,-1,3,/,/,

# Screening results deposited in PubChem by The Scripps Research Institute Molecular Screening Center.
